PubChem BioAssay AID1159580 (chemical genetic matrix, 2015)
Where “and” joins values, the source holds several entries; their conditions need not be identical. Identical values can stand only once. Among all 5,500 compounds or so, about 2,000 (36%) were called active. About 18% were inconclusive and are not listed. Cut-off read from the data, not from the text of the source: active = normalized growth mostly below about 0.91 (no sharp cut-off); inconclusive = no clear call, values can overlap the other calls; inactive = mostly above about 0.92. The list shows a part of the results.

Experiment: chemical genetic growth profiling, strain panel (AID 1159580);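 note: tested at 20 µM; growth read once vehicle control cultures reached saturation at 30 °C; 1 = growth at the plate median or of vehicle wells; lower values mean less growth of the strain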
Details: S. cerevisiae deletion strains, growth OD

Measured: normalized growth

NCCCCCC(=O)O
active: locus YBR021W, strain FUR4, stronger effect = lower value 0.706
inactive: locus YAL013W, strain DEP1, stronger effect = lower value 0.951 | locus YAL021C, strain ccr4, stronger effect = lower value 0.99 | locus YAL026C, strain drs2, stronger effect = lower value 1 | locus YAL030W, strain snc1, stronger effect = lower value 0.989 | locus YAL040C, strain CLN3, stronger effect = lower value 0.979 | locus YBL061C, strain skt5, stronger effect = lower value 1 | locus YBR009C, strain hhf1, stronger effect = lower value 1 | locus YBR023C, strain chs3, stronger effect = lower value 1 | locus YBR171W, strain sec66, stronger effect = lower value 0.991 | locus YBR229C, strain ROT2, stronger effect = lower value 0.988 | locus YBR231C, strain swc5, stronger effect = lower value 1.01 | locus YBR279W, strain paf1, stronger effect = lower value 0.996 | locus YCL011C, strain gbp2, stronger effect = lower value 0.994 | locus YCL016C, strain dcc1, stronger effect = lower value 1.01 | locus YCL029C, strain bik1, stronger effect = lower value 0.999 | locus YCL061C, strain MRC1 (second series), stronger effect = lower value 0.983 | locus YCL069W, strain vba3, stronger effect = lower value 0.995 | locus YCR088W, strain abp1, stronger effect = lower value 0.995 | locus YDL005C, strain med2, stronger effect = lower value 1.01 | locus YDL035C, strain GPR1, stronger effect = lower value 0.963 | locus YDL040C, strain nat1, stronger effect = lower value 0.997 | locus YDL074C, strain BRE1, stronger effect = lower value 0.964 | locus YDL101C, strain DUN1, stronger effect = lower value 1.01 | locus YDL134C, strain PPH21, stronger effect = lower value 0.979 | locus YDL185W, strain tfp1, stronger effect = lower value 1.01 | locus YDL192W, strain arf1, stronger effect = lower value 1.01 | locus YDR001C, strain nth1, stronger effect = lower value 1.03 | locus YDR069C, strain doa4, stronger effect = lower value 1.01 | locus YDR101C, strain arx1, stronger effect = lower value 0.981 | locus YDR137W, strain rgp1, stronger effect = lower value 0.972 | locus YDR150W, strain NUM1, stronger effect = lower value 0.974 | locus YDR159W, strain sac3, stronger effect = lower value 1 | locus YDR162C, strain NBP2, stronger effect = lower value 0.985 | locus YDR195W, strain ref2 0.976 | locus YDR297W, strain sur2, stronger effect = lower value 0.998 | locus YDR318W, strain mcm21, stronger effect = lower value 1.01 | locus YDR334W, strain swr1, stronger effect = lower value 1.02 | locus YDR335W, strain msn5, stronger effect = lower value 1.01 | locus YDR363W, strain ESC2, stronger effect = lower value 1.01 | locus YDR388W, stronger effect = lower value 0.998 | locus YDR392W, strain spt3, stronger effect = lower value 0.965 | locus YDR502C, strain sam2, stronger effect = lower value 1 | locus YEL003W, strain gim4, stronger effect = lower value 1 | locus YEL037C, strain rad23, stronger effect = lower value 0.999 | locus YEL061C, strain CIN8 (second series), stronger effect = lower value 1 | locus YEL061C, strain CIN8, stronger effect = lower value 0.995 | locus YER002W, strain NOP16, stronger effect = lower value 0.992 | locus YER015W, strain faa2, stronger effect = lower value 1 | locus YER016W, strain bim1, stronger effect = lower value 0.966 | locus YER110C, stronger effect = lower value 1.01 | locus YER111C, strain swi4, stronger effect = lower value 1.01 | locus YER155C, strain BEM2 (second series), stronger effect = lower value 0.976 | locus YER155C, strain BEM2, stronger effect = lower value 0.992 | locus YER167W, strain BCK2, stronger effect = lower value 0.99 | locus YFR010W, strain ubp6, stronger effect = lower value 1.03 | locus YGL078C, strain dbp3, stronger effect = lower value 1 | locus YGL086W, strain mad1, stronger effect = lower value 1 | locus YGL167C, strain pmr1, stronger effect = lower value 1 | locus YGL173C, strain kem1, stronger effect = lower value 1 | locus YGL227W, strain vid30, stronger effect = lower value 0.998 | locus YGL240W, strain doc1, stronger effect = lower value 1.03 | locus YGL248W, strain PDE1, stronger effect = lower value 0.987 | locus YGL253W, strain hxk2, stronger effect = lower value 1 | locus YGR078C, strain PAC10, stronger effect = lower value 0.997 | locus YGR135W, strain pre9, stronger effect = lower value 1 | locus YGR252W, strain gcn5, stronger effect = lower value 0.907 | locus YHR013C, strain ard1, stronger effect = lower value 1 | locus YHR027C, strain rpn1, stronger effect = lower value 0.999 | locus YHR030C, strain SLT2, stronger effect = lower value 0.999 and 1 | locus YHR079C, strain IRE1 (second series), stronger effect = lower value 1.01 | locus YHR079C, strain IRE1, stronger effect = lower value 1.04 | locus YHR094C, strain hxt1, stronger effect = lower value 1 | locus YHR129C, strain ARP1, stronger effect = lower value 0.998 | locus YHR142W, strain chs7, stronger effect = lower value 1 | locus YHR200W, strain rpn10, stronger effect = lower value 1.01 | locus YIL066C, strain RNR3, stronger effect = lower value 0.962 | locus YIL073C, strain SPO22, stronger effect = lower value 1.03 | locus YIL125W, strain kgd1, stronger effect = lower value 1.01 | locus YIR030C, strain dcg1, stronger effect = lower value 1.01 | locus YJL092W, strain hpr5, stronger effect = lower value 1.03 | locus YJL095W, strain BCK1 (second series), stronger effect = lower value 0.985 | locus YJL095W, strain BCK1, stronger effect = lower value 0.995 and 1.03 | locus YJL115W, strain asf1, stronger effect = lower value 1.01 | locus YJL129C, strain trk1, stronger effect = lower value 1.01 | locus YJL134W, strain LCB3, stronger effect = lower value 0.992 | locus YJL154C, strain vps35, stronger effect = lower value 0.998 | locus YJL164C, strain tpk1, stronger effect = lower value 0.996 | locus YJL166W, strain qcr8, stronger effect = lower value 1.02 | locus YJL168C, strain set2, stronger effect = lower value 1.01 | locus YJL187C, strain SWE1 (second series), stronger effect = lower value 0.992 | locus YJR043C, strain POL32, stronger effect = lower value 0.952 | locus YJR066W, strain TOR1, stronger effect = lower value 0.993 | locus YKL009W, strain mrt4, stronger effect = lower value 1.04 | locus YKL068W, stronger effect = lower value 0.994 | locus YKL085W, strain MDH1 (second series), stronger effect = lower value 1.01 | locus YKL085W, strain MDH1, stronger effect = lower value 1.01 | locus YKL160W, strain elf1, stronger effect = lower value 0.996 | locus YKR001C, strain vps1, stronger effect = lower value 1.04 | locus YKR026C, strain gcn3, stronger effect = lower value 1 | locus YKR091W, strain srl3, stronger effect = lower value 0.993 | locus YLL001W, strain dnm1, stronger effect = lower value 1 | locus YLL026W, stronger effect = lower value 1 | locus YLL041C, strain sdh2, stronger effect = lower value 0.999 | locus YLR027C, strain aat2, stronger effect = lower value 1 | locus YLR039C, strain RIC1, stronger effect = lower value 1.01 | locus YLR058C, strain SHM2, stronger effect = lower value 0.992 | locus YLR102C, strain apc9, stronger effect = lower value 1 | locus YLR113W, strain HOG1, stronger effect = lower value 1.02 | locus YLR221C, strain rsa3, stronger effect = lower value 0.987 | locus YLR258W, strain gsy2, stronger effect = lower value 0.995 | locus YLR262C, strain YPT6 (second series), stronger effect = lower value 0.996 | locus YLR262C, strain YPT6, stronger effect = lower value 1.05 | locus YLR268W, strain sec22, stronger effect = lower value 0.991 | locus YLR320W, strain mms22, stronger effect = lower value 0.992 | locus YLR330W, strain CHS5, stronger effect = lower value 0.997 | locus YLR342W, strain FKS1 (second series), stronger effect = lower value 0.942 | locus YLR342W, strain FKS1, stronger effect = lower value 1.01 | locus YLR357W, strain rsc2, stronger effect = lower value 1.02 | locus YLR370C, strain arc18, stronger effect = lower value 1.02 | locus YLR371W, strain rom2, stronger effect = lower value 1.01 | locus YLR384C, strain iki3, stronger effect = lower value 1.01 | locus YLR418C, strain cdc73, stronger effect = lower value 0.958 | locus YML016C, strain PPZ1, stronger effect = lower value 0.996 | locus YML032C, strain rad52, stronger effect = lower value 1.01 | locus YML120C, strain ndi1, stronger effect = lower value 1 | locus YML124C, strain tub3, stronger effect = lower value 1 | locus YMR058W, strain fet3, stronger effect = lower value 1.02 | locus YMR078C, strain ctf18, stronger effect = lower value 1.02 | locus YMR125W, strain sto1, stronger effect = lower value 0.988 | locus YMR129W, stronger effect = lower value 0.998 | locus YMR205C, strain PFK2, stronger effect = lower value 1 | locus YMR223W, strain ubp8, stronger effect = lower value 1.01 | locus YMR231W, strain pep5, stronger effect = lower value 1 | locus YMR263W, strain SAP30, stronger effect = lower value 0.99 and 0.985 | locus YMR307W, strain GAS1, stronger effect = lower value 0.893 | locus YNL067W, strain RPL9B, stronger effect = lower value 0.977 | locus YNL071W, strain lat1, stronger effect = lower value 0.991 | locus YNL128W, strain TEP1, stronger effect = lower value 1 | locus YNL153C, strain GIM3, stronger effect = lower value 0.995 and 0.976 | locus YNL175C, strain NOP13, stronger effect = lower value 0.985 | locus YNL183C, strain NPR1, stronger effect = lower value 0.978 | locus YNL197C, strain WHI3, stronger effect = lower value 1.01 | locus YNL209W, strain ssb2, stronger effect = lower value 0.998 | locus YNL224C, strain SQS1, stronger effect = lower value 1.02 | locus YNL233W, strain BNI4, stronger effect = lower value 0.994 | locus YNL248C, strain rpa49, stronger effect = lower value 0.926 | locus YNL250W, strain rad50, stronger effect = lower value 1.01 | locus YNL271C, strain bni1, stronger effect = lower value 1.02 | locus YNL298W, strain CLA4, stronger effect = lower value 1 | locus YNL307C, strain MCK1, stronger effect = lower value 0.998 | locus YNL322C, strain KRE1 (second series), stronger effect = lower value 1.02 | locus YNR049C, strain mso1, stronger effect = lower value 1.02 | locus YNR052C, strain pop2, stronger effect = lower value 1.01 | locus YOL012C, strain htz1 0.774 | locus YOL147C, strain pex11, stronger effect = lower value 1.01 | locus YOR001W, strain rrp6, stronger effect = lower value 1.01 | locus YOR061W, strain CKA2, stronger effect = lower value 0.994 | locus YOR069W, strain VPS5, stronger effect = lower value 0.994 | locus YOR070C, strain gyp1, stronger effect = lower value 0.986 | locus YOR080W, strain dia2, stronger effect = lower value 1 | locus YOR083W, strain WHI5 (second series), stronger effect = lower value 0.991 | locus YOR083W, strain WHI5, stronger effect = lower value 1 | locus YOR106W, strain vam3, stronger effect = lower value 1.02 | locus YOR136W, strain idh2, stronger effect = lower value 1.03 | locus YOR144C, strain elg1, stronger effect = lower value 1 | locus YOR184W, strain ser1, stronger effect = lower value 1 | locus YOR231W, strain MKK1, stronger effect = lower value 1.04 | locus YOR265W, strain rbl2, stronger effect = lower value 0.994 | locus YOR270C, strain vph1, stronger effect = lower value 1.01 | locus YOR290C, strain snf2, stronger effect = lower value 0.992 | locus YOR316C, strain cot1, stronger effect = lower value 1 | locus YPL051W, strain arl3, stronger effect = lower value 1 | locus YPL055C, strain LGE1, stronger effect = lower value 0.959 and 1.01 | locus YPL078C, strain atp4, stronger effect = lower value 1.01 | locus YPL106C, strain sse1, stronger effect = lower value 1 | locus YPL240C, strain hsp82, stronger effect = lower value 1.02 | locus YPL256C, strain CLN2, stronger effect = lower value 1.04 | locus YPR119W, strain clb2, stronger effect = lower value 1.01 | locus YPR141C, strain kar3, stronger effect = lower value 1.02 | locus YPR163C, strain tif3, stronger effect = lower value 1 | locus YPR167C, strain met16, stronger effect = lower value 1.01 | strain wtn01, stronger effect = lower value 0.997
